VDR inhibitor – Inhibitors of the vitamin D receptor (VDR): qHTS; Vitamin D3 receptor (Homo sapiens), P11473; VDR-SRC2-3 peptide fluorescence polarization, 2 h; Potency, µM, for inactives: max response, negative = inhibition, actives largely listed as inhibitors; 400,000 tested, 0.93% active
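Reagent solutions, kept cold and dark, are dispensed first; compounds are then pinned in at 23 nl, plates briefly spun, and incubated 2 h at ambient temperature. Inhibition of VDR–SRC2-3 peptide binding is read by fluorescence polarization.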
PLK1 PBD block – qHTS for Inhibitors of PLK1-PDB (polo-like kinase 1 - polo-box domain): Primary Screen. Potency, µM, without a hit: max response, negative = inhibition, actives largely listed as inhibitors. AID 720504, 2013. Serine/threonine-protein kinase PLK1 (Homo sapiens), P53350. 360,000 tested, 2.8% active. Plk1 PBD binding of FITC phosphopeptide, fluorescence polarization; note: series mostly up to about 57 µM; nearly all actives have a fitted effect of over 65% in size
Target sequence (P53350 whole entry, looked up, the tested form may be a part): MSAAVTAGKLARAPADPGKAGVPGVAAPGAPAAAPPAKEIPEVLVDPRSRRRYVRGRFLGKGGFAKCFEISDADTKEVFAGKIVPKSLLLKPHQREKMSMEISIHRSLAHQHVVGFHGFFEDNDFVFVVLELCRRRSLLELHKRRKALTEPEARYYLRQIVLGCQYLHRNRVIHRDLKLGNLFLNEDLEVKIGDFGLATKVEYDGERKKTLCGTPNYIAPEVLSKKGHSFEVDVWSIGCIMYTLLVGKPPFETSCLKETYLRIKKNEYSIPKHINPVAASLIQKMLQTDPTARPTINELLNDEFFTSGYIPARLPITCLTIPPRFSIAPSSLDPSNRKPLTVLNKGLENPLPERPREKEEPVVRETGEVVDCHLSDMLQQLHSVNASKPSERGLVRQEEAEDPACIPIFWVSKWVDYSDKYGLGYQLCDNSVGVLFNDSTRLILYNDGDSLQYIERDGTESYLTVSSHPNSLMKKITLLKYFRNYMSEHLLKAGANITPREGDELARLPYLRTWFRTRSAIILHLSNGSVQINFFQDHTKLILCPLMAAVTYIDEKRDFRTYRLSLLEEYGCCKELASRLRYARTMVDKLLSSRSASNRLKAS
TDP1 cell noCPT – qHTS for Inhibitors of human tyrosyl-DNA phosphodiesterase 1 (TDP1): qHTS in cells in absence of CPT; DT40 Tdp1-/- hTDP1 cells, no CPT, ATP luminescence, 48 h; Potency, µM (series often up to 46.2 µM), for the others: top-dose activity change, negative = growth inhibition, actives largely listed as inhibitors; 420,000 tested, 15% active; note: nearly all actives have a fitted effect of over 55% in size
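Camptothecin absent (DMSO only). Human TDP1-complemented DT40 knockout cells, 400 cells/well, 37 °C for minimum 48 hr; ATP measured via CellTiter-Glo, 30 min dark incubation, luminescence.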
TDP1 inh – qHTS Assay for Inhibitors of Tyrosyl-DNA Phosphodiesterase (TDP1); Tyrosyl-DNA phosphodiesterase 1 (Homo sapiens), Q9NUW8; AID 485290, 2010; 350,000 tested, 0.28% active; recombinant TDP1, AlphaScreen DNA substrate cleavage; Potency, µM (titrated, usually from 130 µM), inactives show at the highest dose activity change, negative = inhibition, most hits filed as inhibitors; note: nearly all actives have a fitted effect of over 40% in size
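Compounds were preincubated with Tdp1 (1 nM final) for 15 min at room temperature before substrate (15 nM final) started a 5 min reaction; beads (10 ug/ml final) were then added for 10 min before AlphaScreen detection.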
GCN5L2 inh – qHTS Assay for Inhibitors of GCN5L2. Histone acetyltransferase KAT2A (Homo sapiens), Q92830. GCN5L2 HAT assay, ThioGlo1 CoA-SH fluorescence. Potency, µM (top dose mostly 58.9 µM), without a hit: top-dose activity change, negative = inhibition, actives largely listed as inhibitors. 390,000 tested, 0.21% active
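Fluorescence readout, Ex340nm/Em540nm: ThioGlo1 (50uM final) reacts with free CoA thiol released as 20nM GCN5L2 acetylates H3(1-25) peptide (75uM) using acetyl-CoA (70uM). Compound and enzyme sat 15 min beforehand; 20 min room-temperature reaction.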
TDP1 cell CPT – qHTS for Inhibitors of human tyrosyl-DNA phosphodiesterase 1 (TDP1): qHTS in cells in presence of CPT | Potency, µM (highest dose often 46.2 µM), for inactives: at the highest dose activity change, negative = growth inhibition, hits mostly inhibitors | chicken DT40 Tdp1-/-;hTDP1 cells + 20 nM CPT, ATP luminescence, 48 h | 420,000 tested, 12% active; note: nearly all actives have a fitted effect of over 55% in size
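Chicken DT40 Tdp1-/- cells stably complemented with human TDP1 were seeded at 400 cells/well in medium containing 20 nM camptothecin, exposed to pin-transferred compounds, and grown at 37 °C for at least 48 hr. Viability was read as ATP luminescence.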
Active calls of the source: *; ? = inconclusive; . = no result shown; [ ] = dose if it differs, or a comment. Compounds with a hit are over-represented: about 18% of the library has one in this group of screens. Calls come from the whole dose curve; as a rule, active = well fitted curve in the direction sought with a large enough effect; inconclusive = small, poorly fitted or top-dose-only effect, or another doubt; inactive = no such curve, though single readings can be large; an effect the other way counts as inactive or inconclusive. % is set by controls: 0 for no effect and ±100 for the full control effect; potency is the fitted concentration of half-maximal effect.

SMILES	VDR inhibitor	PLK1 PBD block	TDP1 cell noCPT	TDP1 inh	GCN5L2 inh	TDP1 cell CPT
C/C(Cl)=C\Cn1c(Nc2ccccc2)nc2c1c(=O)n(C)c(=O)n2C	3.5%	0.8%	?	1.9%	-7.1%	11.2µM*
COc1cccc(Cn2c(=O)c(-c3ccccc3)nc3cnc(N(C)C)nc32)c1	9.5%	.	2.1%	.	-28.2%	?
COc1ccc([C@H]2CC(=O)C=C(c3ccc(O)cc3)C2)cc1OC	-1.6%	4.2%	20.6µM*	4.1%	-2.7%	?
CCN1C[C@@H]2[C@@H]3C(=O)N(Cc4ccccc4)C(=O)[C@@H]3[C@](Cc3ccccc3)(C1=O)N2C(=O)c1ccc(C)cc1	2.2%	-3.2%	-20.5%	.	.	-3.9%
CC(C)c1cnc2c(c1SCC(=O)c1ccccc1)c(=O)n(C)c(=O)n2C	5.0%	.	13µM*	5.4%	-2.7%	?
CC(=O)c1ccc(N2CCN(S(=O)(=O)c3ccc4c(c3)NC(=O)CO4)CC2)cc1	-4.3%	-4.3%	12.8%	0.6%	-12.9%	-19.3%
Cc1ccc(NC(=O)CN2C(=O)NC3(CCCc4ccccc43)C2=O)cc1S(=O)(=O)N1CCOCC1 (stereo not given)	13.2%	-5.1%	?	-3.1%	-13.2%	-9.3%
Cc1cccc(NC(=O)Cn2c(=O)n(CCCS(=O)(=O)C3CCCCC3)c(=O)c3ccccc32)c1	-11.1%	.	?	0.0%[12.3 µM]	-7.9%	-8.3%
O=C(/C=C\C=C/c1ccc2c(c1)OCO2)N1CCCCC1	0.1%	.	.	8.3%[56.1 µM]	-9.8%[21.4 µM]	.
CC1CC(C)CN(C(=O)COC(=O)c2c[nH]c3ccccc23)C1 (stereo not given)	-5.1%	-6.3%	1.9%	0.1%	0.1%	-5.5%
CCC(=O)N1c2ccc(S(=O)(=O)NCc3ccc(F)cc3)cc2CC1C (stereo not given)	0.4%	.	11.6µM*	2.3%	-2.8%	14.6µM*
Cc1ccsc1C(=O)N1CCCC(CO)(Cc2ccccc2F)C1 (stereo not given)	-9.5%	-12.8%	?	1.4%	0.7%	-22.7%
COc1ccc(NC(=O)Cn2cnc3c(oc4nc5c(cc43)COC(C)(C)C5)c2=O)cc1	-18.6%	-15.6%	0.2%	-2.4%	-0.9%	12.9%
CC(C)n1c(SCC(=O)Nc2nc3ccccc3s2)nc2c1c(=O)n(C)c(=O)n2C	-10.5%	-10.7%	20.6µM*	.	.	16.4µM*
CC(C)N(c1ccccc1)c1ccc(NC(=O)C2CCCO2)cc1 (stereo not given)	-0.6%	-2.5%	16.4µM*	4.0%	2.3%	?
O=C(NC(=S)N1CCN(c2ccc(F)cc2)CC1)c1ccccc1	.	-6.7%	20.6µM*	.	.	?
COc1ccc(-c2coc3c(C(=O)NCc4cccs4)cccc23)c(C)c1	.	-6.8%	18.4µM*	.	.	23.1µM*
CCc1ccc(Nc2nc(-c3cc4cccc(OC)c4oc3=O)c(CC)s2)cc1	3.6%	.	23.1µM*	2.5%	-0.9%	?
O=S1(=O)[C@H]2C[C@@H]3CC[C@]2(CN1Cc1cccc(F)c1)O3	-5.4%	-12.6%	1.5%	.	-3.8%	-9.8%
COC(=O)c1cc(OC)c(OC)cc1NC(=O)CCc1ccc(C)o1	-3.8%	-8.9%	?	6.6%	-0.3%	?
O=C(Nc1nc(-c2ccc(S(=O)(=O)N3CCCC3)cc2)cs1)c1ccco1	2.1%	-6.1%	18.4µM*	8.0%	-1.8%	23.1µM*
CC(C)c1ccc(/C=N/NC(=O)c2ccccc2Cl)cc1	-20.0%	5.0%	2.91µM*	1.1%	-11.8%	4.11µM*
CCNC(=O)c1cc2c(c(-c3cccc(-c4ccccc4F)c3)n1)[C@@H](CCO)N(C(=O)CC1CC1)C2	.	-8.9%	?	.	.	20.6µM*
COc1ccc(OC)c(-c2cc(Cl)c3c(c2)CC(CNC(=O)c2cccnc2SC)O3)c1 (stereo not given)	.	.	?	.	.	3.5%[9.04 µM]
Cc1ccnc(NC(=O)c2ccc([N+](=O)[O-])o2)c1	-2.5%	-9.4%	?	-6.6%	-6.9%	20.6µM*
SMILES	VDR inhibitor	PLK1 PBD block	TDP1 cell noCPT	TDP1 inh	GCN5L2 inh	TDP1 cell CPT
CC1(C(=O)NCc2ccc(Cl)cc2)CCN1C(=O)Cc1ccc(Cl)cc1Cl (stereo not given)	.	-0.5%	?	.	.	18.4µM*
Cc1cc2cc(CCNC(=O)c3cccs3)c(=O)[nH]c2cc1C	1.5%	5.7%	?	3.9%	-0.2%	?
Cc1ncc2c(c1CNS(=O)(=O)c1cccs1)CCN(C(=O)/C=C/c1cc(F)cc(F)c1)C2	.	.	23.1µM*	.	.	-5.7%[9.04 µM]
CCOc1ccccc1OCCC(=O)NNC(=O)Cn1nc(C)cc1C	5.4%	5.3%	-12.3%	-10.1%	-3.4%	11.5%
CC(=O)CC1c2ccccc2C=C(c2ccsc2)N1c1ccc(-c2cccs2)cc1 (stereo not given)	.	-1.8%	10.3µM*	.	.	10.3µM*
COc1ccc(NC(=O)CSc2ccc3nc(-c4ccccc4)cn3n2)c(OC)c1	14.8%	.	9.2µM*	8.1%	1.0%	11.6µM*
Cn1c(/C=C/c2ccc([N+](=O)[O-])o2)nc2ccccc2c1=O	-19.6%	?	0.259µM*	-1.9%	1.7%	0.259µM*
Fc1ccc(Nc2ccnc(-c3ccccc3C(F)(F)F)n2)cc1	44.7µM*	.	?	.	?	11.6µM*

From PubChem BioAssay
